Screening data from PubChem.
USP28 inh = human USP28 deubiquitinase inhibition. Q96RU2. purified USP28, Ub-rhodamine cleavage fluorescence, 30 min. inhibition, % at 25 µM. 3% of 47,000 active. AID 1645857
USP17 inh = inhibitors of human USP17 deubiquitinase. 6.5% of 47,000 active. purified USP17, Ub-rhodamine cleavage fluorescence, 3 h. A8MUK1. inhibition, % at 50 µM
USP10 inh = blocks human USP10 ubiquitin-rhodamine cleavage | purified USP10, Ub-rhodamine fluorescence, 60 min | 1.1% of 47,000 active | inhibition, % at 20 µM
USP30 block = inhibitors of human USP30 deubiquitinase | 5.3% of 47,000 active | inhibition, % at 25 µM | purified USP30, Ub-rhodamine cleavage fluorescence
Target sequence (Q70CQ3 whole entry, looked up): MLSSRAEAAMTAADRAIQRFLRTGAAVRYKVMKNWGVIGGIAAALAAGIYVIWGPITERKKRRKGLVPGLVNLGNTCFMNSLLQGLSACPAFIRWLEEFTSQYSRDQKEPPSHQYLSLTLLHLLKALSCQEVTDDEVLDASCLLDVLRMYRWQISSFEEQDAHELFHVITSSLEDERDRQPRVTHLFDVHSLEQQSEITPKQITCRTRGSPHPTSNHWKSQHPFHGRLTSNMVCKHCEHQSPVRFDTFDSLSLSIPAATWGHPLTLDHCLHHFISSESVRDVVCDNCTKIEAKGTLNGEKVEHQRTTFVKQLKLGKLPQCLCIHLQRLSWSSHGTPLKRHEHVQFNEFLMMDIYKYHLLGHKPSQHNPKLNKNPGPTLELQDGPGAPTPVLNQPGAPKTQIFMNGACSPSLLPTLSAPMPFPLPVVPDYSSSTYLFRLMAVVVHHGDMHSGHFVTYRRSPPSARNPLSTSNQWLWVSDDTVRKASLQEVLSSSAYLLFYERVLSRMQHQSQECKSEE
USP8 inh = blocks human USP8 ubiquitin-rhodamine cleavage | inhibition, % at 20 µM | P40818 | purified USP8, Ub-rhodamine cleavage fluorescence, 30 min | 4.2% of 47,000 active
* hit, by the source's call. Sampled rows, rich in hits. Any-hit rate of the full collection: about 13%. Cut-off read from the data, not from the text of the source: active = inhibition above about 30%; inactive = the rest.

Screening COc1ccc(N2CC(C(=O)N3CC4CC3C(=O)O4)CC2=O)cc1 (stereo unspecified) returned USP28 inh 20, USP17 inh -1, USP10 inh 0, USP30 block 13 and USP8 inh -92.
`Clc1ccc2oc(-c3cccs3)nc2c1` gave USP28 inh 4, USP17 inh 5, USP10 inh 5, USP30 block 10 and USP8 inh 2.
For O=C(NCCC(=O)N1CCCCC1c1nc2ccccc2s1)c1ccco1 (stereo unspecified) the results were USP28 inh -21, USP17 inh -4, USP10 inh -5, USP30 block -58 and USP8 inh -64.
`Cc1ccccc1CNC(=O)c1c(O)c2cnn(Cc3ccccc3)c2[nH]c1=O` gave USP28 inh -17, USP17 inh -21, USP10 inh 1, USP30 block -76 and USP8 inh 20.
Screening O=C1NCc2c1c1c3ccccc3[nH]c1c1[nH]c3ccccc3c21 returned USP28 inh 19, USP17 inh 51*, USP10 inh 10, USP30 block 37* and USP8 inh 5.
Screening Cc1nc(Nc2ncccn2)cc(C2CCCN2C(=O)C2CCOCC2)n1 (stereo unspecified) returned USP28 inh -4, USP17 inh 8, USP10 inh 2, USP30 block 10 and USP8 inh 3.
For COc1ccc(F)cc1S(=O)(=O)N1CCCC(c2nc(C)c3c(n2)N(C)C(=O)CC3)C1 (stereo unspecified) the results were USP28 inh -2, USP17 inh -3, USP10 inh 0, USP30 block 0 and USP8 inh -1.
`COc1cccc(C(=O)N2CCCn3cnc(CN4CCCC4=O)c3C2)c1` gave USP28 inh -5, USP17 inh -33, USP10 inh 0, USP30 block -8 and USP8 inh -218.
Screening COc1ccccc1C1CC(c2ccccc2)N(C(=O)CC(C)C)c2ncnn21 (stereo unspecified) returned USP28 inh 14, USP17 inh 27, USP10 inh 2, USP30 block 31* and USP8 inh 4.
O=c1c2cnc3nc(-c4cccnc4)nn3c2ccn1C1CCCCC1 was read as USP28 inh -6, USP17 inh 0, USP10 inh 1, USP30 block -5 and USP8 inh 11.
CS(=O)(=O)N(Cc1nc(-c2ccccc2)no1)Cc1c(F)cccc1Cl was read as USP28 inh 6, USP10 inh 1, USP30 block 15 and USP8 inh 5.
`CCC1(C)Cc2c(sc3nc(SC)nc(SCCN4C(=O)c5ccccc5C4=O)c23)CO1` (stereo unspecified) gave USP28 inh -18, USP17 inh 11, USP10 inh -1, USP30 block -1 and USP8 inh -4.
For CCOc1ccc(-n2ccnc(NCc3ccc(OC)cc3)c2=O)cc1 the results were USP28 inh 12, USP17 inh 4, USP10 inh 4, USP30 block 20 and USP8 inh -6.
For Cc1ccc(NC(=O)CSc2nnc(-c3n[nH]c4c3CCC4)n2N)cc1C the results were USP28 inh -1, USP17 inh 5, USP10 inh 36*, USP30 block 21 and USP8 inh 8.
For Cc1ccc(-c2c3c(=O)n(C)c(=O)n(C)c3cn2-c2ccc3c(c2)OCCO3)cc1 the results were USP28 inh -22, USP17 inh 14, USP10 inh -1, USP30 block -39 and USP8 inh 63*.
Screening Cc1ccc(NC(=O)N2CCC3(CC2)NC(=O)C(CC(C)C)NC3=O)cc1 (stereo unspecified) returned USP28 inh 17, USP17 inh 43*, USP10 inh 2, USP30 block 46* and USP8 inh 21.
Screening COc1ccc(OCn2ccc(C(=O)Nc3cnn(C)c3C)n2)cc1 returned USP28 inh 1, USP10 inh 0, USP30 block -5 and USP8 inh 1.
Screening O=c1c2cc(Br)ccc2[nH]c(=S)n1Cc1cccnc1 returned USP28 inh 11, USP10 inh 32*, USP30 block 13 and USP8 inh 88*.
`c1ccc(Cn2cc(-c3noc(-c4cccnc4)n3)nn2)cc1` gave USP28 inh -3, USP17 inh 7, USP10 inh 4, USP30 block 17 and USP8 inh 7.
